The campaign covered roughly 290,000 compounds. About 3,000 (1%) were called active. How the calls were made is not given here. The sample as a whole holds a higher share of actives than the screen did.

The assay concerns the target Polyadenylate-binding protein 1 (Homo sapiens) (UniProt P11940). The experiment in a line: blockers of PABP interaction with poly(A) – biochemical, fluorescence polarization, uHTS, primary screen (AID 2014).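 Further: calls also rest on retests at 20 µM and on dose response follow-up.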 The note with it: PABP-poly(A) RNA binding, stronger effect = higher value.

Chain of Polyadenylate-binding protein 1 (Homo sapiens) (P11940 whole entry, looked up): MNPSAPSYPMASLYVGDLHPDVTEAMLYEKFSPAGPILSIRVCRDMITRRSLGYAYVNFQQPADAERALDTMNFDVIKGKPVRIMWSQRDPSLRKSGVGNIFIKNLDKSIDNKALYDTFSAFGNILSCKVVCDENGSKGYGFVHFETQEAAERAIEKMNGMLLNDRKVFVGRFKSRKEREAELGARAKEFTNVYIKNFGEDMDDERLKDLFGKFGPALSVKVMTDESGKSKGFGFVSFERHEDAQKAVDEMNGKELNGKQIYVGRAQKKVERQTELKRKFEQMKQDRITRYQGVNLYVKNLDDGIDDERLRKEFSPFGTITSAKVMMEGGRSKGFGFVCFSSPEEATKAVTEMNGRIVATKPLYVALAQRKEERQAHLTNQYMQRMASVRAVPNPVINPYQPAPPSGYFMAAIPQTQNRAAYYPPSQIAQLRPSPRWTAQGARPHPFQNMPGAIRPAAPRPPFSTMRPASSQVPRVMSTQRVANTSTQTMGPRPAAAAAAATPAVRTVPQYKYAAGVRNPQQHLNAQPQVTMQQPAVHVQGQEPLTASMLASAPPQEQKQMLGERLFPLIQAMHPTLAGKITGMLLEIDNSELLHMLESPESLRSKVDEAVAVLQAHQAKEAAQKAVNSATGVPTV

Regarding `COc1ccc(C(CNC(=O)c2cc3c(s2)CCCC3)N2CCOCC2)cc1` (configuration not stated), under “at 35 µM”, the inhibition (in general, the change of the read-out against control, counted positive when it falls) is 11.9% (inactive).

On to `Oc1c(Cl)cc(Cl)c(Cl)c1Cc1c(O)c(Cl)cc(Cl)c1Cl`, for which the inhibition was -1.5% (active) (at 35 µM) and 84.7% (confirmation repeats, at 20 µM).

As for `O=C1CCC(C(=O)N2CCCCO2)CN1Cc1cccc(C(F)(F)F)c1` (configuration not stated), the inhibition (at 35 µM) is 4.6% (inactive).

Turning to `Cc1ccc(/C=C/C(=O)Nc2ccc([N+](=O)[O-])c(NC(=O)/C=C/c3ccc(C)o3)c2)o1`, the inhibition reads like this: (at 35 µM) 0% (active); (confirmation repeats, at 20 µM) 119%.

As for `CCC(C)Cn1c(O)cc2nn(-c3nc4ccccc4s3)c(=O)c-2c1C` (configuration not stated), the inhibition (at 35 µM) was 68.7% (active).

`Cc1ccc(/C=C/C(=O)Nc2cc(S(=O)(=O)N3CCCCCC3)ccc2OCC(F)(F)F)o1`: the inhibition (at 35 µM) was -0.3% (inactive).

For `CNC(=S)N1CCC(NC(=O)C(Cc2ccc(F)cc2)NC(C)=O)CC1` (configuration not stated), the inhibition (at 35 µM) was 63.2% (active).

For `Cc1nc(SCC(=O)NC2CCCC2)[nH]c(=O)c1C`, the inhibition (at 35 µM) was 3.8% (inactive).

In the case of `COC(=O)CCCC1=CC2=C(c3ccccc3)C(=O)C(C)(OC(=O)C3CCCC3)C(=O)C2=CN1c1ccc(OC)cc1` (configuration not stated), where the note is “at 35 µM”, the inhibition is 12.6% (inactive).

In the case of `COCc1ccc(CN2CCC(Oc3ccc(C(=O)NCc4ccccn4)cc3)CC2)o1`, the inhibition (at 35 µM) was -1.3% (inactive).

Take `Cc1cccc(C(=O)N2CCCC(Nc3ccc(C(C)C)cc3)C2)n1` (configuration not stated): the inhibition (at 35 µM) was 6.3% (inactive).

As for `CC(C)c1ccc(Cc2nnc(NCCCO)[nH]c2=O)cc1`, under “at 35 µM”, the inhibition is 3.4% (inactive).

As to `O=C(CCN1C(=O)[C@@H]2Cc3ccccc3CN2C1=O)NCCc1ccccc1`, the inhibition (at 35 µM) was 58.8% (active).

For `O=C1NN(c2ccccc2)C(=O)/C1=C/c1ccc(-c2cccc(C(=O)O)c2)o1`, the inhibition (at 35 µM) was 36.5% (inactive).

For the molecule `O=C(NCC(=O)N1CCN(c2ccccc2F)CC1)c1cccs1`, the inhibition (at 35 µM) is 7.4% (inactive).

In the case of `Cc1ccc(Cc2cnc(N)s2)o1`, the inhibition runs as follows: (at 35 µM) 47.2% (active); (confirmation repeats, at 20 µM) 56.6%.

For `CCOC(=O)C(Cc1ccccc1)NC(=O)CCC(=O)c1ccc(OC)cc1` (configuration not stated), the inhibition (at 35 µM) is -2.7% (inactive).

Consider `CCOC(=O)CNC(=O)CSc1ncccc1-c1nc2ccccc2[nH]1`, for which the inhibition (at 35 µM) was 0.2% (inactive).

For `CCOC(=O)c1ccccc1NC(=O)COC(=O)CCC(=O)N1CCOCC1`, the inhibition (at 35 µM) is -1.1% (inactive).

For `O=C(O)C(c1ccccc1)N1C(=O)/C(=C\c2ccc(-c3cccc(Cl)c3)o2)SC1=S` (configuration not stated), the inhibition by setting is: (at 35 µM) 76% (active); (confirmation repeats, at 20 µM) 126%.

Turning to `Cc1ccc(S(=O)(=O)NC(=O)c2cccc(C)c2)cc1`, the inhibition (at 35 µM) was 4.3% (inactive).

`CCc1c(-c2ccccc2)nc(N)c(C#N)c1-c1cccs1`: the inhibition (at 35 µM) is -4.1% (inactive).

For the molecule `COc1cc(CCC(=O)N2CCN(c3ccccc3Cl)CC2)cc(OC)c1OC`, the inhibition (at 35 µM) was 9.6% (inactive).

Take `CC(C)(C)NC(=O)CSc1nnc(NC(=O)CCc2ccccc2)s1`: the inhibition (at 35 µM) is -1.7% (inactive).

For the molecule `CCCC(=O)N1CCc2[nH]c3ccccc3c2C1`, the inhibition (at 35 µM) is 14.1% (inactive).

As for `COc1cccc(N(C(=O)CNC(=O)c2ccco2)C(C(=O)NC2CCCCC2)c2cccnc2)c1` (configuration not stated), under “at 35 µM”, the inhibition is 10.1% (inactive).

With `O=C(NCCc1ccc(Cl)cc1)C1CCCN1C(=O)NCc1ccccc1` (configuration not stated), the inhibition (at 35 µM) is -1.3% (inactive).

For `NC(=O)c1c(NC(=O)c2ccccc2)sc2c1CCCC2`, under “at 35 µM”, the inhibition is 3.6% (inactive).

As to `CN1C(=O)/C(=C\c2ccc(-c3ccccc3)o2)SC1=S`, the inhibition (at 35 µM) was 19.8% (inactive).

For the molecule `CSc1nnc(SCc2nc3sc(C(=O)O)c(C)c3c(=O)[nH]2)s1`, under “at 35 µM”, the inhibition was 52.9% (active).

Turning to `CC(C)c1ccc(S(=O)(=O)N2CCC3(CC2)OCCO3)cc1`, the inhibition (at 35 µM) is -6.1% (inactive).

For the molecule `O=C(CCCN1C(=O)/C(=C\c2ccco2)SC1=S)Nc1cccc2ccccc12`, the inhibition was 4.3% (inactive) (at 35 µM) and -3.6% (confirmation repeats, at 20 µM).

Regarding `O=C(c1c(F)cccc1F)N1CCN(c2ncc(Br)cn2)CC1`, for the setting “at 35 µM”, the inhibition was 0.7% (inactive).

Take `O=C(O)CCCN1C(=O)c2ccccc2Sc2ncccc21`: the inhibition (at 35 µM) was 16.4% (inactive).

Consider `Cc1cc(OC(=O)c2c(Cl)cccc2Cl)nc(C)n1`, for which the inhibition (at 35 µM) is 8.5% (inactive).

Take `O=C(CNC(=O)c1ccc(Br)o1)NCC1CCCO1` (configuration not stated): the inhibition (at 35 µM) is -3.6% (inactive).

For `O=C(CN1C2=NCCN2c2ccccc21)c1cccs1`, the inhibition runs as follows: (at 35 µM) 88.7% (active); (confirmation repeats, at 20 µM) 105%.

For the molecule `CCc1nnc(NC(=O)c2nc3nccc(C)n3n2)s1`, under “at 35 µM”, the inhibition is -2.3% (inactive).

On to `CC(=O)N1c2ccc(S(=O)(=O)NCCC(=O)N(C)C3CCCCC3)cc2CC1C` (configuration not stated), for which, under “at 35 µM”, the inhibition was 3.5% (inactive).

For the molecule `Fc1ccccc1N=C1Nc2cccc3cccc1c23`, the inhibition (at 35 µM) is -10.8% (inactive).

Consider `Cc1cccc2c1cnn2C(=O)CCC(=O)NC1CCCCC1`, for which the inhibition (at 35 µM) is -10.3% (inactive).

`CC(C)(C)C1CCC(C(=O)NCC(c2cccs2)N2CCOCC2)CC1` (configuration not stated): under “at 35 µM”, the inhibition was 15.6% (inactive).

For `Oc1ccc(C2Nc3cccc4cccc(c34)N2)cc1`, for the setting “at 35 µM”, the inhibition is 69.2% (active).

As to `Cc1cc(=O)[nH]c(SCc2cc(Cl)ccc2OC(F)F)n1`, the inhibition (at 35 µM) was 0.2% (inactive).

Regarding `O=C(NCc1cccc(CNC(=O)Nc2cccc(O)c2)c1)Nc1cccc(O)c1`, the inhibition (at 35 µM) was 3.3% (inactive).

For `Nc1nc(SCC(=O)Nc2cc(C(F)(F)F)ccc2Cl)[nH]c(=O)c1NC(=O)c1ccco1`, the inhibition (at 35 µM) is 2.8% (inactive).

`CN(C(=O)c1cccc(OC2CCN(S(=O)(=O)N(C)C)CC2)c1)C1CCOC1` (configuration not stated): the inhibition (at 35 µM) is 17.8% (inactive).

As for `CCOC(OCC)c1ccc(/C=C\c2nccc(N)n2)cc1`, the inhibition (at 35 µM) was -16.6% (inactive).

Consider `CCC(=O)Nc1ccc(S(=O)(=O)Nc2c(NC)c3ccccc3oc2=O)cc1`, for which the inhibition (at 35 µM) is 0.6% (inactive).

`COc1ccccc1-n1c(-c2cc(-c3ccco3)[nH]n2)n[nH]c1=S`: the inhibition is 39% (active) (at 35 µM) and 56.9% (confirmation repeats, at 20 µM).

The record behind these values is PubChem BioAssay AID2014 (Sanford-Burnham Center for Chemical Genomics, 2009).
